Growth data for nine molecules are collected here from PubChem BioAssay (NCI).

Holding throughout (assay): NCI-60 one-dose screen, 48 h (100 = growth as untreated, 0 = no growth, -100 = all killed)
Experiment [1] concerns HCT-15 colon. The conditions noted are these: 10 µM unless noted.
In experiment [2] the test system is HT29 colon. Conditions: 10 µM unless noted.
Experiment [3] concerns SNB-75 CNS. The conditions noted are these: 10 µM unless noted.
In experiment [4] the test system is SNB-19 CNS. Conditions: 10 µM unless noted.
In experiment [5] the test system is U251 CNS. The conditions noted are these: 10 µM unless noted.
Experiment [6] concerns SK-MEL-5 melanoma. The conditions noted are these: 10 µM unless noted.
Experiment [7] concerns LOX IMVI melanoma. Conditions: 10 µM unless noted.
Experiment [8] concerns SK-MEL-2 melanoma. Conditions: 10 µM unless noted.
Experiment [9] concerns EKVX NSCLC. Conditions: 10 µM unless noted.
Experiment [10] concerns SN12C renal. Conditions: 10 µM unless noted.
Experiment [11] concerns UO-31 renal. The conditions noted are these: 10 µM unless noted.
For experiment [12], the system named is TK-10 renal. The conditions noted are these: 10 µM unless noted.
Experiment [13] has as its system ACHN renal. Conditions: 10 µM unless noted.
Experiment [14] deals with CAKI-1 renal. The conditions noted are these: 10 µM unless noted.
For experiment [15], the system named is A498 renal. The conditions noted are these: 10 µM.
In experiment [16] the test system is HL-60(TB) leukemia. Conditions: 10 µM unless noted.
Experiment [17] deals with UACC-62 melanoma. Conditions: 10 µM unless noted.
The subject of experiment [18] is SK-MEL-28 melanoma. The conditions noted are these: 10 µM unless noted.
Experiment [19] deals with CCRF-CEM leukemia. The conditions noted are these: 10 µM unless noted.
The test system of experiment [20] is PC-3 prostate. The conditions noted are these: 10 µM unless noted.

SMILES strings stand for the structures. Compounds without any hit were thinned out: in the full panel of roughly 83,000, 20% have a hit.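 Percent growth is the endpoint: 0 to 100 indicates growth inhibition (40 means 60% inhibition), 0 means no net growth, and negative values indicate cell death.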 Values without a mark were called inactive. Activity calls are given as the source filed them. Rule for the calls: active = growth percent below 10; inactive = the rest.

Consider `CNC(=O)Oc1ccc(N(C)C)cc1C(C)C`, for which the growth in experiment [1] was 102%; in experiment [2], 98.2%; in [3], 66.5%; in experiment [4], 101%; in [5], 101%; in experiment [6], 99.4%. The growth in experiment [7] is 105%; in experiment [8] it was 103%; in [9], 95.5%; in [10] it was 98.2%; in experiment [11], 88.7%; in experiment [12] it was 95%. The growth was 99.4% in experiment [13], 40.9% in experiment [14], 101% in [15] and 130% in experiment [16].
Turning to `CC[C@H](C)[C@@H]([C@@H](CC(=O)N1CCC[C@H]1[C@H](OC)[C@@H](C)C(=O)N[C@H](C)[C@@H](O)c1ccccc1)OC)N(C)C(=O)[C@@H](NC(=O)[C@@H](NC)C(C)C)C(C)C`, the growth in experiment [1] was 17.2%; in experiment [2], 3.65% (active); in [3], 39%; in experiment [4] it was 45.4%; in experiment [5] it was 6.43% (active); in [6], -37.6% (active). In addition, the growth in experiment [17] is 47.3%; in experiment [7] it was 19.6%; in experiment [18] it was 63.5%; in [8], 41.8%; in experiment [9], 41.7%; in experiment [10] it was 36.7%. Further, the growth was 40.6% in experiment [11], 29.3% in experiment [13], -11.7% (active) in experiment [15] and -20.2% (active) in experiment [16].
As to `CC[C@H](C)[C@H](NC(=O)c1ccccn1)C(=O)N(C)[C@H](C[C@@H](OC(C)=O)c1nc(C(=O)N[C@@H](Cc2ccccc2)C[C@H](C)C(=O)OC)cs1)C(C)C`, the growth is 13.5% in experiment [1]; 2.48% (active) in experiment [2]; 5.57% (active) in experiment [3]; 52.4% in experiment [4]; 16.1% in [5]; -22.6% (active) in experiment [6]. Also, the growth in [17] is 13.1%; in experiment [7], 29.1%; in experiment [18], 53.2%; in experiment [8], -8.78% (active); in experiment [9], 30.3%; in [10], 46.9%. The growth in experiment [11] is 42.2%; in [13], 40.2%; in experiment [15] it was -5.19% (active); in experiment [16] it was -21.2% (active).
`C[C@@H]1C[C@@]2(C)[C@@H](CC[C@@H]3[C@@H]2CC[C@]2(C)C(=O)CC[C@@H]32)CC1=O`: the growth is 103% in [1]; 91.8% in [2]; 86.2% in experiment [3]; 96.7% in [4]; 101% in [5]; 114% in experiment [6]. Besides, the growth is 99.4% in [17]; 98.5% in experiment [7]; 76.7% in experiment [18]; 86.5% in experiment [9]; 103% in [10]; 96.3% in [11]. Moreover, the growth is 103% in experiment [13]; -30.7% (active) in experiment [14]; 71.9% in experiment [15]; 74.6% in [16]; 83.7% in experiment [19].
In the case of `CCCc1cc(O)c2c3c(c(=O)oc2c1)CN(C)CC3`, the growth was 23.2% in experiment [1]; 10.8% in experiment [2]; -8.41% (active) in experiment [3]; 44.4% in [4]; 16.7% in [5]; 42.3% in experiment [6]. For the same molecule, the growth in experiment [17] is 37.8%; in experiment [7], 30.9%; in experiment [18], 56.4%; in [8], 97.7%; in experiment [10], 39.1%; in experiment [11], 22.7%. In addition, the growth in experiment [12] was 47.3%; in [13], 44.6%; in experiment [14] it was 4.68% (active); in experiment [15], 15.4%; in experiment [16], 6% (active); in experiment [19] it was 18.8%.
Turning to `Clc1cc(N2CC2)nc(N2CC2)n1`, the growth in experiment [1] is 72.5%; in experiment [2], 79.8%; in experiment [3] it was 70.6%; in experiment [4], 65.9%; in [5] it was 67.9%; in experiment [6], 73.9%. Further, the growth in experiment [17] was 54.4%; in experiment [7], 51.7%; in experiment [18] it was 92.1%; in experiment [9] it was 107%; in experiment [10], 48.5%; in experiment [11], 74.7%. Also, the growth in experiment [12] is 104%; in experiment [13], 22.2%; in experiment [14] it was 5.82% (active); in experiment [15], 104%; in experiment [19] it was 54.8%.
On to `O=C1NC(=O)C(=Cc2ccc(OCCCCC3CCCCC3)c(Cl)c2)C(=O)N1`, for which the growth is 98.5% in experiment [1]; 92.3% in experiment [2]; 96.2% in experiment [3]; 100% in experiment [4]; 81.7% in [5]; 98.3% in experiment [6]. In addition, the growth in experiment [17] was 98.3%; in experiment [7], 56.1%; in [18] it was 111%; in experiment [8], 89.5%; in experiment [9], 95.9%; in experiment [10], 77.3%. Further, the growth in experiment [11] was 81.2%; in experiment [12], 94.1%; in [13] it was 104%; in experiment [15] it was 82.7%; in experiment [19] it was 90.1%.
Consider `COc1ccc(/C=C\c2cc(OC)c(OC)c(OC)c2)c(NS(=O)(=O)c2ccc(F)cc2)c1O`, for which the growth in experiment [1] was 6.21% (active); in experiment [2], 12.5%; in experiment [3] it was 34.9%; in [4], 37.4%; in experiment [5] it was 19.1%; in [6] it was -28.4% (active). The growth in [17] was 40.1%; in experiment [7], 19.3%; in experiment [18], 63.2%; in [8] it was -6.87% (active); in experiment [10] it was 28.1%; in [11] it was 48%. The growth in [12] was 59.3%; in experiment [13], 24.4%; in [14] it was 20.8%; in experiment [16], 10.1%; in experiment [19], 17.4%.
For `CC(C)(NC(=O)O[C@@H]1CN2CCC1CC2)c1csc(-c2ccc(F)cc2)n1`, the growth in [1] is 102%; in experiment [2], 104%; in experiment [3], 67.2%; in [4] it was 97.9%; in experiment [20] it was 99.5%; in [6], 99.2%. In addition, the growth in [17] was 87.9%; in [7] it was 90.5%; in experiment [18] it was 103%; in experiment [8] it was 108%; in [9], 89.5%; in experiment [10], 95.4%. Moreover, the growth is 81.1% in [11]; 91.9% in experiment [12]; 81.5% in experiment [14]; 90.6% in experiment [15]; 90% in [16]; 98.3% in experiment [19].
